# Measurements from PubChem BioAssay (NCI).
# The panel holds about 79,000 compounds, 15% with a hit somewhere; the sample as a whole holds those more often. Values without a mark were called inactive. Active and inactive are the calls of the source. No stated cut-off is given here; in the data, active means growth inhibition above about 70%; inactive means the rest.
# What was measured:
# [1] = NCI Yeast Anticancer Drug Screen. Data for the rad52 strain (AID 147);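 further: 0% = growth of vehicle-treated control cultures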; conditions: S. cerevisiae rad52 mutant growth inhibition, hits give high values
# How it was run: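 The repair-mutant yeast strain was incubated with compounds, then growth was read and inhibition derived relative to vehicle.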
# [2] = NCI Yeast Anticancer Drug Screen. Data for the wt1 strain (AID 149);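 further: 0% = growth of vehicle-treated wt1 cultures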; conditions: S. cerevisiae wt1 strain (SPY 50644) growth inhibition, hits give high values
# How it was run: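 wt1 yeast, compound-treated; % growth inhibition vs vehicle control.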
# [3] = NCI Yeast Anticancer Drug Screen. Data for the rad50EPP+ strain (AID 151);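 further: 0% = growth of vehicle-treated control cultures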; conditions: S. cerevisiae rad50 mutant strain, hits give high values
# How it was run: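 Vehicle-normalised growth inhibition; rad50EPP+ yeast strain, altered in DNA damage repair, compound-treated.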
# [4] = NCI Yeast Anticancer Drug Screen. Data for the mgt1 strain (AID 153); conditions: S. cerevisiae mgt1 mutant growth inhibition, hits give high values
# How it was run: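 Vehicle-normalized growth inhibition is determined in mgt1 yeast, a strain selected for a defined alteration in DNA repair or cell cycle control.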
# [5] = NCI Yeast Anticancer Drug Screen. Data for the rad50 strain (AID 155);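 further: 0% = growth of vehicle-only cultures of the same strain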; conditions: S. cerevisiae rad50 strain growth inhibition, hits give high values
# How it was run: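 Genetically altered yeast (DNA repair pathway); compound treatment; growth inhibition vs vehicle ctrl.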
# [6] = NCI Yeast Anticancer Drug Screen. Data for the mec2-1 strain (AID 157); conditions: S. cerevisiae mec2-1 strain, hits give high values
# How it was run: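 Mutant yeast (mec2-1) grown with compound; growth inhibition relative to vehicle control reported.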
# [7] = NCI Yeast Anticancer Drug Screen. Data for the rad14 strain (AID 159);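 further: 0% = growth of vehicle-treated control cultures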; conditions: S. cerevisiae rad14 strain growth inhibition, hits give high values
# How it was run: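 Test compounds were applied to a repair-deficient yeast strain. Its growth was then compared with that of cultures given vehicle alone, and inhibition was expressed relative to those controls.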
# [8] = NCI Yeast Anticancer Drug Screen. Data for the sgs1 mgt1 strain (AID 161);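 further: 0% = growth of cultures given vehicle only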; conditions: S. cerevisiae sgs1 mgt1 strain, hits give high values
# How it was run: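 Growth of a repair-deficient yeast mutant was monitored after compound treatment and expressed as inhibition relative to vehicle-treated cultures.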
# [9] = NCI Yeast Anticancer Drug Screen. Data for the CLN2oe strain (AID 163);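 further: 0% = growth of vehicle-only control cultures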; conditions: S. cerevisiae CLN2oe strain, hits give high values
# How it was run: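 Compounds are applied to yeast harbouring a defined cell-cycle control change; reduced growth compared with vehicle-treated controls gives the value.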
# [10] = NCI Yeast Anticancer Drug Screen. Data for the cln2 rad14 strain (AID 165);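 further: 0% = growth equal to vehicle treated cultures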; conditions: S. cerevisiae cln2 rad14 strain, hits give high values
# How it was run: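 Readout is yeast growth inhibition versus vehicle-treated controls, using a strain with cln2 and rad14 alterations exposed to compound.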
# [11] = NCI Yeast Anticancer Drug Screen. Data for the bub3 strain (AID 167); conditions: S. cerevisiae bub3 mutant strain, hits give high values
# How it was run: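 Yeast carrying a defined mutation is treated with each compound, and growth is compared with that of vehicle-exposed cells to give inhibition.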
# [12] = NCI Yeast Anticancer Drug Screen. Data for the wt2 strain (AID 169);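 further: 0% = growth of vehicle-treated yeast cultures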; conditions: S. cerevisiae wt2 strain growth inhibition, hits give high values
# How it was run: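 Against vehicle-treated controls, the growth of yeast exposed to each compound was compared, and the inhibition was recorded.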
# [13] = NCI Yeast Anticancer Drug Screen. Data for the sgs1 strain (AID 173);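 further: 0% = growth of vehicle-only control cultures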; conditions: S. cerevisiae sgs1 mutant, hits give high values
# How it was run: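 Each compound was added to cultures of the altered yeast strain. Growth was recorded, and inhibition was derived by comparison with vehicle controls.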
# [14] = NCI Yeast Anticancer Drug Screen. Data for the mlh1 rad18 strain (AID 175); conditions: S. cerevisiae mlh1 rad18 strain growth inhibition, hits give high values
# How it was run: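 Genetically defined yeast (DNA repair-deficient) exposed to compounds; growth inhibition determined relative to vehicle.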
# [15] = NCI Yeast Anticancer Drug Screen. Data for the rad18 strain (AID 177); conditions: S. cerevisiae rad18 mutant growth inhibition, hits give high values
# How it was run: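 Vehicle-treated cultures served as the baseline for scoring compound-induced growth inhibition in DNA-repair-mutant yeast.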
# [16] = at 5.0 µM (retest, dose inferred, filed as 0.5)
# [17] = at 50.0 µM (retest, dose inferred, filed as 5.0)
smiles,measurement,setting,value
O=C1NC(=O)c2ccc([N+](=O)[O-])c3cccc1c23,growth inhibition,[1]; at 1.2 µM,11%
same,growth inhibition,[1]; at 3.7 µM,27%
same,growth inhibition,[1]; at 11.0 µM,36%
same,growth inhibition,[1]; at 33.0 µM,56%
same,growth inhibition,[1]; at 100.0 µM,73% (active)
same,growth inhibition,[2]; at 1.2 µM,-12%
same,growth inhibition,[2]; at 3.7 µM,32%
same,growth inhibition,[2]; at 11.0 µM,25%
same,growth inhibition,[2]; at 33.0 µM,24%
same,growth inhibition,[2]; at 100.0 µM,36%
same,growth inhibition,[3]; at 1.2 µM,45%
same,growth inhibition,[3]; at 3.7 µM,51%
same,growth inhibition,[3]; at 11.0 µM,65%
same,growth inhibition,[3]; at 33.0 µM,78% (active)
same,growth inhibition,[3]; at 100.0 µM,81% (active)
same,growth inhibition,[4]; at 1.2 µM,11%
same,growth inhibition,[4]; at 3.7 µM,18%
same,growth inhibition,[4]; at 11.0 µM,20%
same,growth inhibition,[4]; at 33.0 µM,30%
same,growth inhibition,[4]; at 100.0 µM,49%
same,growth inhibition,[5]; at 1.2 µM,7%
same,growth inhibition,[5]; at 3.7 µM,13%
same,growth inhibition,[5]; [16],-15%
same,growth inhibition,[5]; at 11.0 µM,20%
same,growth inhibition,[5]; at 33.0 µM,47%
same,growth inhibition,[5]; [17],55%
same,growth inhibition,[5]; at 50.0 µM,64.5%
same,growth inhibition,[5]; at 100.0 µM,65%
same,growth inhibition,[6]; at 1.2 µM,11%
same,growth inhibition,[6]; at 3.7 µM,20%
same,growth inhibition,[6]; [16],-36%
same,growth inhibition,[6]; at 11.0 µM,20%
same,growth inhibition,[6]; at 33.0 µM,35%
same,growth inhibition,[6]; [17],23%
same,growth inhibition,[6]; at 50.0 µM,33.5%
same,growth inhibition,[6]; at 100.0 µM,72% (active)
same,growth inhibition,[7]; at 1.2 µM,-2%
same,growth inhibition,[7]; at 3.7 µM,5%
same,growth inhibition,[7]; at 11.0 µM,21%
same,growth inhibition,[7]; at 33.0 µM,55%
same,growth inhibition,[7]; at 100.0 µM,79% (active)
same,growth inhibition,[8]; [16],-8%
same,growth inhibition,[8]; [17],23%
same,growth inhibition,[8]; at 50.0 µM,68.8%
same,growth inhibition,[9]; at 1.2 µM,-2%
same,growth inhibition,[9]; at 3.7 µM,-1%
same,growth inhibition,[9]; at 11.0 µM,3%
same,growth inhibition,[9]; at 33.0 µM,17%
same,growth inhibition,[9]; at 100.0 µM,68%
same,growth inhibition,[10]; [16],24%
same,growth inhibition,[10]; [17],68%
same,growth inhibition,[10]; at 50.0 µM,72.2% (active)
same,growth inhibition,[11]; at 1.2 µM,28%
same,growth inhibition,[11]; at 3.7 µM,43%
same,growth inhibition,[11]; [16],2%
same,growth inhibition,[11]; at 11.0 µM,39%
same,growth inhibition,[11]; at 33.0 µM,55%
same,growth inhibition,[11]; [17],79% (active)
same,growth inhibition,[11]; at 50.0 µM,51.9%
same,growth inhibition,[11]; at 100.0 µM,67%
same,growth inhibition,[12]; at 1.2 µM,21%
same,growth inhibition,[12]; at 3.7 µM,12%
same,growth inhibition,[12]; at 11.0 µM,29%
same,growth inhibition,[12]; at 33.0 µM,43%
same,growth inhibition,[12]; at 100.0 µM,62%
same,growth inhibition,[13]; at 1.2 µM,41%
same,growth inhibition,[13]; at 3.7 µM,51%
same,growth inhibition,[13]; at 11.0 µM,66%
same,growth inhibition,[13]; at 33.0 µM,78% (active)
same,growth inhibition,[13]; at 100.0 µM,74% (active)
same,growth inhibition,[14]; [16],51%
same,growth inhibition,[14]; [17],87% (active)
same,growth inhibition,[14]; at 50.0 µM,37.5%
same,growth inhibition,[15]; at 1.2 µM,48%
same,growth inhibition,[15]; at 3.7 µM,72% (active)
same,growth inhibition,[15]; at 11.0 µM,86% (active)
same,growth inhibition,[15]; at 33.0 µM,93% (active)
same,growth inhibition,[15]; at 100.0 µM,92% (active)
c1ccc2c(OCC3CO3)cccc2c1 (stereo unspecified),growth inhibition,[1]; at 1.2 µM,3%
same,growth inhibition,[1]; at 3.7 µM,12%
same,growth inhibition,[1]; at 11.0 µM,45%
same,growth inhibition,[1]; at 33.0 µM,86% (active)
same,growth inhibition,[1]; at 100.0 µM,94% (active)
same,growth inhibition,[2]; at 1.2 µM,-2%
same,growth inhibition,[2]; at 3.7 µM,0%
same,growth inhibition,[2]; at 11.0 µM,0%
same,growth inhibition,[2]; at 33.0 µM,4%
same,growth inhibition,[2]; at 100.0 µM,18%
same,growth inhibition,[3]; at 1.2 µM,9%
same,growth inhibition,[3]; at 3.7 µM,30%
same,growth inhibition,[3]; at 11.0 µM,73% (active)
same,growth inhibition,[3]; at 33.0 µM,93% (active)
same,growth inhibition,[3]; at 100.0 µM,96% (active)
same,growth inhibition,[4]; at 1.2 µM,-1%
same,growth inhibition,[4]; at 3.7 µM,-1%
same,growth inhibition,[4]; at 11.0 µM,0%
same,growth inhibition,[4]; at 33.0 µM,4%
same,growth inhibition,[4]; at 100.0 µM,32%
same,growth inhibition,[5]; at 1.2 µM,0%
same,growth inhibition,[5]; at 3.7 µM,12%
same,growth inhibition,[5]; [16],36%
same,growth inhibition,[5]; at 11.0 µM,66%
same,growth inhibition,[5]; at 33.0 µM,89% (active)
same,growth inhibition,[5]; [17],94% (active)
same,growth inhibition,[5]; at 50.0 µM,92.8% (active)
same,growth inhibition,[5]; at 100.0 µM,95% (active)
same,growth inhibition,[6]; at 1.2 µM,1%
same,growth inhibition,[6]; at 3.7 µM,4%
same,growth inhibition,[6]; [16],6%
same,growth inhibition,[6]; at 11.0 µM,10%
same,growth inhibition,[6]; at 33.0 µM,32%
same,growth inhibition,[6]; [17],75% (active)
same,growth inhibition,[6]; at 50.0 µM,49.3%
same,growth inhibition,[6]; at 100.0 µM,91% (active)
same,growth inhibition,[7]; at 1.2 µM,-1%
same,growth inhibition,[7]; at 3.7 µM,-3%
same,growth inhibition,[7]; at 11.0 µM,1%
same,growth inhibition,[7]; at 33.0 µM,17%
same,growth inhibition,[7]; at 100.0 µM,89% (active)
same,growth inhibition,[8]; [16],50%
same,growth inhibition,[8]; [17],83% (active)
same,growth inhibition,[8]; at 50.0 µM,84.5% (active)
same,growth inhibition,[9]; at 1.2 µM,-4%
same,growth inhibition,[9]; at 3.7 µM,-3%
same,growth inhibition,[9]; at 11.0 µM,-2%
same,growth inhibition,[9]; at 33.0 µM,2%
same,growth inhibition,[9]; at 100.0 µM,4%
same,growth inhibition,[10]; [16],3%
same,growth inhibition,[10]; [17],71% (active)
same,growth inhibition,[10]; at 50.0 µM,63.8%
same,growth inhibition,[11]; at 1.2 µM,-3%
same,growth inhibition,[11]; at 3.7 µM,-5%
same,growth inhibition,[11]; [16],-12%
same,growth inhibition,[11]; at 11.0 µM,-11%
same,growth inhibition,[11]; at 33.0 µM,-12%
same,growth inhibition,[11]; [17],-8%
same,growth inhibition,[11]; at 50.0 µM,13.2%
same,growth inhibition,[11]; at 100.0 µM,21%
same,growth inhibition,[12]; at 1.2 µM,-2%
same,growth inhibition,[12]; at 3.7 µM,7%
same,growth inhibition,[12]; at 11.0 µM,0%
same,growth inhibition,[12]; at 33.0 µM,5%
same,growth inhibition,[12]; at 100.0 µM,25%
same,growth inhibition,[13]; at 1.2 µM,15%
same,growth inhibition,[13]; at 3.7 µM,41%
same,growth inhibition,[13]; at 11.0 µM,72% (active)
same,growth inhibition,[13]; at 33.0 µM,88% (active)
same,growth inhibition,[13]; at 100.0 µM,93% (active)
same,growth inhibition,[14]; [16],14%
same,growth inhibition,[14]; [17],86% (active)
same,growth inhibition,[14]; at 50.0 µM,82.1% (active)
same,growth inhibition,[15]; at 1.2 µM,18%
same,growth inhibition,[15]; at 3.7 µM,55%
same,growth inhibition,[15]; at 11.0 µM,86% (active)
same,growth inhibition,[15]; at 33.0 µM,95% (active)
same,growth inhibition,[15]; at 100.0 µM,98% (active)
